The target in assay [1] is T1, Ephrin type-A receptor 3 (Homo sapiens) (UniProt P29320).
T1 sequence (whole entry): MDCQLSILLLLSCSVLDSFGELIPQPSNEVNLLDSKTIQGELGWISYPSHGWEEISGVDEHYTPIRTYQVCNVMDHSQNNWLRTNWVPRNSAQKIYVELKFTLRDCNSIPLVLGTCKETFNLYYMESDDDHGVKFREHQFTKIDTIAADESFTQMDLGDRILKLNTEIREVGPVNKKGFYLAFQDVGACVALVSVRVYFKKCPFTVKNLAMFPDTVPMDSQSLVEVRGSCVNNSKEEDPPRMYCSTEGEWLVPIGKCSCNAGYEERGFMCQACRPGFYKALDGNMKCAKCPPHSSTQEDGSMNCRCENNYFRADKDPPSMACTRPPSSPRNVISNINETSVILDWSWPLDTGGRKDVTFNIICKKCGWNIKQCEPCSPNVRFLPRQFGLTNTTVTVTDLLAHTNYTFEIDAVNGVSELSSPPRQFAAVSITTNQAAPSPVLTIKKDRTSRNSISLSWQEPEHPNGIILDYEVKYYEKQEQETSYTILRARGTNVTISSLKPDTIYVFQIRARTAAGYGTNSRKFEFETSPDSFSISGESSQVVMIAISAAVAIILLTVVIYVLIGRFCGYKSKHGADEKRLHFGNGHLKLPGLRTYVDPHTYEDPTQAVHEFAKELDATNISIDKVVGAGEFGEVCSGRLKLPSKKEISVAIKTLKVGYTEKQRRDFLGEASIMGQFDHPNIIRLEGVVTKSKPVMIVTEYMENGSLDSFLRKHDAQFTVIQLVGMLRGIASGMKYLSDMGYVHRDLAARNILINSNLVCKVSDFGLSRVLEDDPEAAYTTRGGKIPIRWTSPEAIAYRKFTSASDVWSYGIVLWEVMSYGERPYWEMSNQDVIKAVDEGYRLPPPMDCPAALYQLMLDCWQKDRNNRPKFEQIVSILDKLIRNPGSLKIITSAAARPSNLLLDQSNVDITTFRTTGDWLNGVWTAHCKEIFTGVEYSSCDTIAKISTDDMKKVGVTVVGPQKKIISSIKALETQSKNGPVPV
Conditions: at 10 µM; call rule not given here.

For assay [2], the target named is Ephrin type-A receptor 7 (Homo sapiens) (UniProt Q15375). Conditions: at 1 µM.
Sequence of Ephrin type-A receptor 7 (Homo sapiens) (Q15375 28-998 limits assumed): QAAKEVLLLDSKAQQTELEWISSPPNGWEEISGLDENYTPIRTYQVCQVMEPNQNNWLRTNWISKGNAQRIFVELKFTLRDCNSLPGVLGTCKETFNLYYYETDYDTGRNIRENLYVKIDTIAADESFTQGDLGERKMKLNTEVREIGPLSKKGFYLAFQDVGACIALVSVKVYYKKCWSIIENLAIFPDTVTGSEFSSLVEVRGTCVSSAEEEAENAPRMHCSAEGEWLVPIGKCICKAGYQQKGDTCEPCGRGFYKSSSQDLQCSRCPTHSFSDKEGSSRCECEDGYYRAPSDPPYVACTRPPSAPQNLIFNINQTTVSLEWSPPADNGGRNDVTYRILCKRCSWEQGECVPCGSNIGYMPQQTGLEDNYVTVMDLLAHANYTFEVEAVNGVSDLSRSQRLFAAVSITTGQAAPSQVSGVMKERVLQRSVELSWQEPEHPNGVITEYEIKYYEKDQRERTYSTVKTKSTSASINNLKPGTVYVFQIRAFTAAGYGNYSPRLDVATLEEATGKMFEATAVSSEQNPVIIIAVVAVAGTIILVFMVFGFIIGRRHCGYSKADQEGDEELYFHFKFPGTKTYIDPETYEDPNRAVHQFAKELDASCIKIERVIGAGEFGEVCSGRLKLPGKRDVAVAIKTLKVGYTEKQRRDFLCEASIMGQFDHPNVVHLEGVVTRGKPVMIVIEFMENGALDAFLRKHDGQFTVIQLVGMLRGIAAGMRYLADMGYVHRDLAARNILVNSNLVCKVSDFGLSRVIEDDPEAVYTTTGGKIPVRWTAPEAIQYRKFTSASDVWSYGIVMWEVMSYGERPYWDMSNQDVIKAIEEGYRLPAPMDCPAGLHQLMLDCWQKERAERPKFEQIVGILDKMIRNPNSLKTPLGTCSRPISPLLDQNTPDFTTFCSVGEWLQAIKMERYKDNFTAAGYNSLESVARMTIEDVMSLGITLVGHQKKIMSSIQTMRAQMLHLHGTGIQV
Assay [3] shares this target. Conditions: at 10 µM.
The target of assay [4] is T2, Ephrin type-A receptor 8 (Homo sapiens) (UniProt P29322).
T2 sequence (whole entry): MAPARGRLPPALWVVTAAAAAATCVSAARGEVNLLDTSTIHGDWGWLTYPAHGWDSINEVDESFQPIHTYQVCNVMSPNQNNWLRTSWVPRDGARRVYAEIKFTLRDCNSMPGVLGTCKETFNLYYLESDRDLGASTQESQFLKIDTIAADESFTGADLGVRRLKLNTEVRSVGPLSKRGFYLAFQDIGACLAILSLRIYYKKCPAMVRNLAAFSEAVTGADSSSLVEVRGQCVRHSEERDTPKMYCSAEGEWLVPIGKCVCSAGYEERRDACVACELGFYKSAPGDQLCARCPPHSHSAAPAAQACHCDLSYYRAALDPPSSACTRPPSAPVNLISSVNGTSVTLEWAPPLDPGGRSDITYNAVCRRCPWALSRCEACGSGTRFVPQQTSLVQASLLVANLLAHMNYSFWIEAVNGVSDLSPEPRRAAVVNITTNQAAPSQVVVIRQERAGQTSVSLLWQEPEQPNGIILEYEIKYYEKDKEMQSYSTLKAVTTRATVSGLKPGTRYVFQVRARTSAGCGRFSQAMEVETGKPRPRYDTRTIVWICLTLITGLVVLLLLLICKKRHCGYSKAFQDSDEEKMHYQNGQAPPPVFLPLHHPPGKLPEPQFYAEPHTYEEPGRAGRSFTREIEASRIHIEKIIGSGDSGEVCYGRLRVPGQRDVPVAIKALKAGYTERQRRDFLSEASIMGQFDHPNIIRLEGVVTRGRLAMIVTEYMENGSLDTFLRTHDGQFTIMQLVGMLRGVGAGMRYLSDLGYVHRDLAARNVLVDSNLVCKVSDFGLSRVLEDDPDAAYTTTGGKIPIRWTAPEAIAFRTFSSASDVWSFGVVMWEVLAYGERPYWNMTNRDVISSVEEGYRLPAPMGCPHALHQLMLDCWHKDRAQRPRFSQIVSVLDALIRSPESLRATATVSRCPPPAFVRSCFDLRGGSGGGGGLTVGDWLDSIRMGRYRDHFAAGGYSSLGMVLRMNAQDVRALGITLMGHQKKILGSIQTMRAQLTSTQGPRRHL
The following applies: at 1 µM.

Assay [5] concerns the target T2, Ephrin type-A receptor 8 (Homo sapiens). The following applies: at 10 µM.
In assay [6] the target is T3, Ephrin type-B receptor 1 (Homo sapiens) (UniProt P54762).
T3 sequence (whole entry): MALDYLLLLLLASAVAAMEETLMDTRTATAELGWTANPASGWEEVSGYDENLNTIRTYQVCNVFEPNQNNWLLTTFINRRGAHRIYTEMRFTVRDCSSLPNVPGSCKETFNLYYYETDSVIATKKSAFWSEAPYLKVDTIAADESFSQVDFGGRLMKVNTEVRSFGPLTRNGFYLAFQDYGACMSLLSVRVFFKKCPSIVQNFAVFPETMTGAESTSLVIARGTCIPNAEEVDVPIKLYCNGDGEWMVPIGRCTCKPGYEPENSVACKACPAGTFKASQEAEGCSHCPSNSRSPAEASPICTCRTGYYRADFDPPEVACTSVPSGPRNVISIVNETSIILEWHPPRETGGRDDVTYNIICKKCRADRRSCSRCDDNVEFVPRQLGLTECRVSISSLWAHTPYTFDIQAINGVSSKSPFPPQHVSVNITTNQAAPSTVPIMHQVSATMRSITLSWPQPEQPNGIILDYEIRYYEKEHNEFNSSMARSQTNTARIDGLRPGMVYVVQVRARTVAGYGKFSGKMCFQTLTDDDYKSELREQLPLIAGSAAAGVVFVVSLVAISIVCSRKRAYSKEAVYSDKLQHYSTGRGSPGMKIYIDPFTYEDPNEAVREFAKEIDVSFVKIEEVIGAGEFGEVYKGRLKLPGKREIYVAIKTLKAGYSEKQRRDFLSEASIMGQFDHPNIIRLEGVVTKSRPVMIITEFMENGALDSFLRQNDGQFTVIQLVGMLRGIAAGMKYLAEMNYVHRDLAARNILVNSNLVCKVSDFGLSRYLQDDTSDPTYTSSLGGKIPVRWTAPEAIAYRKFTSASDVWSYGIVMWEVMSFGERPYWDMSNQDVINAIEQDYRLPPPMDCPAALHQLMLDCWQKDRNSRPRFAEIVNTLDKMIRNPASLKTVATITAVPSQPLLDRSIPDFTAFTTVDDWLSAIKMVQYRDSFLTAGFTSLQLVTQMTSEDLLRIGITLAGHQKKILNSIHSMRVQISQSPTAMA
The following applies: at 1 µM.

For assay [7], the target named is T3, Ephrin type-B receptor 1 (Homo sapiens). The following applies: at 10 µM.
In assay [8] the target is T4, Ephrin type-B receptor 2 (Homo sapiens) (UniProt P29323).
T4 sequence (whole entry): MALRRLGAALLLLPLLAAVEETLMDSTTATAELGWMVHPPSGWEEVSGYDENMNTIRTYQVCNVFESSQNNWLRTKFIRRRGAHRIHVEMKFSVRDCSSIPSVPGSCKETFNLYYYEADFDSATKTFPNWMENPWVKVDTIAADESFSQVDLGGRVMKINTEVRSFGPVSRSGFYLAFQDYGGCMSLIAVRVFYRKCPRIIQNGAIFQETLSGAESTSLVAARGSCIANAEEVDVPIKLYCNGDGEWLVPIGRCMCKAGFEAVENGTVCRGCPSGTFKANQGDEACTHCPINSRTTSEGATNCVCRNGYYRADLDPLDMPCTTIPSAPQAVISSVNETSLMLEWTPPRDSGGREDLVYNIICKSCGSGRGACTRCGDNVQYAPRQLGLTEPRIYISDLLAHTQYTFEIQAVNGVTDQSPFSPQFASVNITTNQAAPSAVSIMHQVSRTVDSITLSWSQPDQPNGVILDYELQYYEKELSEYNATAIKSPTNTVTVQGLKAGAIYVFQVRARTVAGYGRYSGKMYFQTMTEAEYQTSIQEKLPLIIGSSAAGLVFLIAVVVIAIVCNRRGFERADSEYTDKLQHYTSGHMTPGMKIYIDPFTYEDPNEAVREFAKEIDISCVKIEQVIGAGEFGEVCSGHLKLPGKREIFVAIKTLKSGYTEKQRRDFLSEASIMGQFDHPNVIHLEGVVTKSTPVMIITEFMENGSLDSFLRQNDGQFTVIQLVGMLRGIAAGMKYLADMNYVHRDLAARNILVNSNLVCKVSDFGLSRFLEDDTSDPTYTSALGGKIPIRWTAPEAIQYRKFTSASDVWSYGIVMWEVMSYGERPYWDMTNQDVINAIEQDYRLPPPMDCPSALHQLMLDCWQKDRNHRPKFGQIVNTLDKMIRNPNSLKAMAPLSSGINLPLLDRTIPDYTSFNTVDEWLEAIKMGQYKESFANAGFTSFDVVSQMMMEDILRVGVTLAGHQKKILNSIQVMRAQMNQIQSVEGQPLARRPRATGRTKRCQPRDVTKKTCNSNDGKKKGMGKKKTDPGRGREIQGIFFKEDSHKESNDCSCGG
Conditions: at 10 µM.

The target in assay [9] is T5, Ephrin type-B receptor 3 (Homo sapiens) (UniProt P54753).
T5 sequence (whole entry): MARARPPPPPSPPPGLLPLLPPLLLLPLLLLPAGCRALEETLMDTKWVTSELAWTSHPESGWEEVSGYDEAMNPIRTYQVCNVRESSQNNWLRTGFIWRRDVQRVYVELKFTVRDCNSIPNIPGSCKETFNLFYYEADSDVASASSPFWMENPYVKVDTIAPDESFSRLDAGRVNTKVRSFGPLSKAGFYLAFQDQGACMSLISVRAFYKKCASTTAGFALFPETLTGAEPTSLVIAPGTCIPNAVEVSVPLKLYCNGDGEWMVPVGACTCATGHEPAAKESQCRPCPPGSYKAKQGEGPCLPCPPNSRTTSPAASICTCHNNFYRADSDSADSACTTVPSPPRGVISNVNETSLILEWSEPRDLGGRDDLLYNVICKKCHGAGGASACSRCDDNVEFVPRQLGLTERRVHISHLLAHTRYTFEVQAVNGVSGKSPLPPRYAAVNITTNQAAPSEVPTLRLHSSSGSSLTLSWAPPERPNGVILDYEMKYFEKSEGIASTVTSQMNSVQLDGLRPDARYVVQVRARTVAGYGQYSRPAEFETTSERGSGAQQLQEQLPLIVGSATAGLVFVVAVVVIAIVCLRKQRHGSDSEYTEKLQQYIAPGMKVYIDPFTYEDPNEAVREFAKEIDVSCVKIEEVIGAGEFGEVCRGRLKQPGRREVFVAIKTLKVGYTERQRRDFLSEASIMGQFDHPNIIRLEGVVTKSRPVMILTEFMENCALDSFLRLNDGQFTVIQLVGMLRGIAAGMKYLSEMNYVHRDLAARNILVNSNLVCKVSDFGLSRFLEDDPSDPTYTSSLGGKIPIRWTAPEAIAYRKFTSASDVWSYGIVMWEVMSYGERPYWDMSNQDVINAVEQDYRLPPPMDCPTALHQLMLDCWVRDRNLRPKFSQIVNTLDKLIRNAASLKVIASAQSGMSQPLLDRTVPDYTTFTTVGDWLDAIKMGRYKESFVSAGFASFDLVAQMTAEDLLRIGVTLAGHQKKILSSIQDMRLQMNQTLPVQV
The following applies: at 1 µM.

Assay [10] deals with T5, Ephrin type-B receptor 3 (Homo sapiens). The following applies: at 10 µM.
The target in assay [11] is Receptor tyrosine-protein kinase erbB-4 (Homo sapiens) (UniProt Q15303). Conditions: at 1 µM.
Sequence of Receptor tyrosine-protein kinase erbB-4 (Homo sapiens) (Q15303 whole entry): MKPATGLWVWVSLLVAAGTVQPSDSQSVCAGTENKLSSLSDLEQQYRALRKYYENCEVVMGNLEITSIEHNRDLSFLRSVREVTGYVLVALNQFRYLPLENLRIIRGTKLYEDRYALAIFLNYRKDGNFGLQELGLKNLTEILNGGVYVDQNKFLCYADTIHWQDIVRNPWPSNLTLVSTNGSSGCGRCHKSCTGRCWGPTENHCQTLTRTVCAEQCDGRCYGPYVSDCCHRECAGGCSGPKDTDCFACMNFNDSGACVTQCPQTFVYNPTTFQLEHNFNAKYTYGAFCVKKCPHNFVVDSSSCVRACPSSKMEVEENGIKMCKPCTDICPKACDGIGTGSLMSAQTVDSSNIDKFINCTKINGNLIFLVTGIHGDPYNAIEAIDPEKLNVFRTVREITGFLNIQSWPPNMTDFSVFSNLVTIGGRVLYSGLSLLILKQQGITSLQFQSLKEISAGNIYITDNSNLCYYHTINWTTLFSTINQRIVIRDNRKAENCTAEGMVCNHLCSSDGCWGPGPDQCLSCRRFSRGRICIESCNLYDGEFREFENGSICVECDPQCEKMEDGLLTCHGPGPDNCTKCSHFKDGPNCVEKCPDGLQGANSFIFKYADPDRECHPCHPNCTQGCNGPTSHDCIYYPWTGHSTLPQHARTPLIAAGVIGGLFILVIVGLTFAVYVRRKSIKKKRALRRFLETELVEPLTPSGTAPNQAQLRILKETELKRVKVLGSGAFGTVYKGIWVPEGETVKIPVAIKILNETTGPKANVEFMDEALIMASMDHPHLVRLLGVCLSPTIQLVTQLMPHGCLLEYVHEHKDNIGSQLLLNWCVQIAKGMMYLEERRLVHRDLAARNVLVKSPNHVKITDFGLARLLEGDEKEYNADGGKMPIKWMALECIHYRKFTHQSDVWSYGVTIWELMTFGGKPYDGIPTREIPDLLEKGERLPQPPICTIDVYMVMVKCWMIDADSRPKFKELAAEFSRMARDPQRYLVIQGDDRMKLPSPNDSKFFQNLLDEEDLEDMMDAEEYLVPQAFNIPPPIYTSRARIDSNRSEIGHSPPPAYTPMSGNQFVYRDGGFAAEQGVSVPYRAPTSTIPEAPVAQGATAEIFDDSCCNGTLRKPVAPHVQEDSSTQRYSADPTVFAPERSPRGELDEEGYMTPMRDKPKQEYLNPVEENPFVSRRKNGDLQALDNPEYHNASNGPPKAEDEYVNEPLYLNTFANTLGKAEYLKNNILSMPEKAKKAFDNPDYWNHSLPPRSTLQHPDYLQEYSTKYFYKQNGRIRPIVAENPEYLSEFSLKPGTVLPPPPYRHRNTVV
For assay [12] the target is unchanged. The following applies: at 10 µM.

One may read the residual activity as the signal under treatment as a percentage of the control signal. As to `Cc1cc2ncc(-c3ccccc3)nc2cc1C`, the residual activity in assay [1] was found to be 92%; in assay [2] it was 99%; in assay [3], 93%; in assay [4], 97%; in assay [5], 98%; in assay [6] it was 106%. For the same compound, the residual activity was 106% in assay [7]; 103% in assay [8]; 106% (inactive) in assay [9]; 125% in [10]; 99% in [11]; 105% in assay [12].

The values are drawn from ChEMBL document CHEMBL2218924, “A broad activity screen in support of a chemogenomic map for kinase signalling research and drug discovery” (Biochem J, 2013).
